From PubChem BioAssay
Hits are enriched below; roughly 1.3% of the tested compounds scored in any of these assays.
LRH-1 inv ag: LRH-1 (NR5A2) inverse agonists, primary screen, cell-based, luminescence, HEK293T, StAR-luciferase reporter | Nuclear receptor subfamily 5 group A member 2 (Homo sapiens), O00482 | actives 0.13% (n = 360,000) | inhibition, % at 3.6 µM | AID 602396, 2012 | LRH-1 transfected, 24 h;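 active means inhibition above the mean inhibition of all tested compounds plus 3 SD, cut at about 73% in these data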
COUP-TFII inh: NR2F2 transcriptional activity inhibitors, primary screen, cell-based, luciferase reporter, HEK293T, luminescence. HEK293T NGFI-A luciferase reporter. actives 0.7% (n = 370,000). inhibition, % at 8.6 µM. COUP transcription factor 2 (Homo sapiens), P24468;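 active means inhibition above a per-plate cutoff, mean inhibition of test wells between control levels plus 3 SD, cut at about 38% in these data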;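 further: cells cotransfected with COUP-TFII expression vector driving the NGFI-A reporter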
Gli-Sufu block: Gli-Sufu pathway antagonists, primary screen, luciferase luminescence, Sufu-KO-LIGHT cells, uHTS; Sufu-KO-LIGHT fibroblasts, Gli luciferase reporter luminescence; inhibition, % at 5 µM; actives 0.74% (n = 340,000); AID 588413, 2011;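 active means inhibition above about 55%, limit read from the data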
SRC3 inh: SRC3 coactivator transcriptional activity inhibitors, primary screen, cell-based, luminescence | Nuclear receptor coactivator 3 (Homo sapiens), Q9Y6Q9 | HEK293 GAL4-SRC3 luciferase reporter | inhibition, % at 3.6 µM | actives 0.17% (n = 360,000);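 active means inhibition above a per-campaign cutoff, the mean of all compounds plus 3 SD, cut at about 60% in these data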;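 further: higher means less SRC3-driven luciferase light from the GAL4 reporter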
SRC1 inh: SRC1 coactivator transcriptional activity inhibitors, primary screen, cell-based, luminescence. Nuclear receptor coactivator 1 (Homo sapiens), Q15788. HEK293 GAL4-SRC1 luciferase reporter. inhibition, % at 3.6 µM. actives 0.12% (n = 360,000);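 active means inhibition above the campaign mean plus 3 SD, with each screening campaign given its own cutoff, cut at about 60% in these data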
SRC2 inh: inhibition of GAL4-SRC2 driven luciferase reporter, primary screen, SRC2 inhibitor project, cell-based, luminescence | actives 0.17% (n = 370,000) | HEK293 GAL4-SRC2 luciferase reporter | Nuclear receptor coactivator 2 (Homo sapiens), Q15596 | inhibition, % at 9 µM;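 active means inhibition above the mean inhibition of all tested compounds plus 3 SD, set per campaign, cut at about 52% in these data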
Gli-Sufu confirm: Gli-SUFU pathway antagonists, confirmation, single concentration, luciferase luminescence, Sufu-KO-LIGHT cells; shares compounds with Gli-Sufu block; Gli luciferase reporter; inhibition, % at 5 µM; actives 40% (n = 2,500);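 active means mean inhibition at 5 µM reaching about 45%, limit read from the data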
SufuKO cytotox: cytotoxicity in Sufu-KO-LIGHT cells, confirmation, cytotoxicity control for Gli-SUFU antagonist project, cell-based, ATP luminescence, single concentration; shares compounds with Gli-Sufu block; cytotoxicity, % at 5 µM; actives 32% (n = 2,500); AID 651994, 2013;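 active means mean cytotoxicity at 5 µM above about 25%, limit read from the data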;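 further: cells exposed to compound overnight for roughly 16 to 18 hours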
Wnt3a counter: Wnt3a reporter signal inhibition, confirmation, counter-screen for Gli-SUFU antagonist project, Wnt-LIGHT cells, luminescence, single concentration; Wnt3a-driven luciferase reporter; actives 20% (n = 2,500); AID 651995, 2013; inhibition, % at 6.25 µM; shares compounds with Gli-Sufu block;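 active means mean inhibition above about 25%, limit read from the data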
Large screens that a line does not name were inactive (follow-up assays come after a bar, where shown).

COc1ccc(CN2C[C@H](COCc3ccccc3)Oc3cccc(N4CCCC4)c3S2(=O)=O)cc1	none (no result: LRH-1 inv ag, Gli-Sufu block, SRC3 inh, SRC1 inh)
Cc1ccc(Cn2nnc3c(=O)[nH]c(C4CCN(S(=O)(=O)c5ccccc5F)CC4)nc32)cc1	none | Gli-Sufu confirm inactive | SufuKO cytotox inactive | Wnt3a counter inactive
Cc1cc2cc(CNC(=O)c3ccc(C)c([N+](=O)[O-])c3)ccc2[nH]1	Gli-Sufu block 58 | Gli-Sufu confirm inactive | SufuKO cytotox 26 | Wnt3a counter inactive
Cc1cc(C)c(C)c(S(=O)(=O)N2CCN(c3ncnc4ccccc34)CC2)c1C	none | Gli-Sufu confirm 71 | SufuKO cytotox inactive | Wnt3a counter inactive
COC(=O)C1=C(C)N(C)C(=NCc2cccc(C(F)(F)F)c2)NC1c1ccc(Cl)cc1 (stereo not drawn)	none (no result: LRH-1 inv ag, Gli-Sufu block, SRC3 inh, SRC1 inh)
COc1ccc(NS(=O)(=O)c2ccc(N3CCCCC3)c(NC(=O)C(C)NC(N)=O)c2)cc1 (stereo not drawn)	none
Cc1ccc(-c2c[n+](CC(=O)c3ccc(Br)cc3)c3n2CCCCC3)cc1	Gli-Sufu block 77.3 | Gli-Sufu confirm 78.1 | SufuKO cytotox 33.5 | Wnt3a counter inactive
O=C1C2C3C=CC(C3)C2C(=O)N1c1ccc(Cc2ccncc2)cc1 (stereo not drawn)	none
COC(=O)c1c(C)oc2ccc(N(C(=O)c3ccncc3)S(=O)(=O)c3ccc(C)cc3C)cc12	Gli-Sufu block 61 | Gli-Sufu confirm 49 | SufuKO cytotox 27 | Wnt3a counter 36
O=C(CCC(=O)c1ccccc1)Nc1ccc(C(=O)O)cc1	Gli-Sufu block 99 | Gli-Sufu confirm inactive | SufuKO cytotox inactive | Wnt3a counter inactive
NC(=S)N/N=C/c1cccc(O)c1O	Gli-Sufu block 82 | Gli-Sufu confirm inactive | SufuKO cytotox inactive | Wnt3a counter inactive
CCOC(=O)c1ccccc1NC(=O)Nc1ccc(OC)c(OC)c1	Gli-Sufu block 61.5 | Gli-Sufu confirm inactive | SufuKO cytotox inactive | Wnt3a counter inactive
CCNc1nc(CN2CCCCC2)nc2scc(-c3ccccc3)c12	Gli-Sufu block 69 | Gli-Sufu confirm 56 | SufuKO cytotox inactive | Wnt3a counter inactive
O=C(CCNS(=O)(=O)c1ccccc1)N1CCCCCCC1	none
Cc1cc(-c2ccccc2)cc(=O)[nH]1	none
Cc1cc(C)c(S(=O)(=O)N2CCN(C(=O)c3c(C)nn(-c4ccccc4)c3Cl)CC2)c(C)c1	Gli-Sufu block 98 | Gli-Sufu confirm inactive | SufuKO cytotox inactive | Wnt3a counter inactive
Cc1cc(C)cc(OCC(O)CN2CCN(Cc3ccc4c(c3)OCO4)CC2)c1 (stereo not drawn)	Gli-Sufu block 64 | Gli-Sufu confirm inactive | SufuKO cytotox inactive | Wnt3a counter inactive
CN[C@H]1C[C@@H](c2ccccc2Br)N(C(C)=O)C[C@H]1CO	none (no result: LRH-1 inv ag, Gli-Sufu block, SRC3 inh, SRC1 inh)
O=[N+]([O-])c1ccc(N2CCN(Cc3ccccc3)CC2)s1	none | Gli-Sufu confirm inactive | SufuKO cytotox inactive | Wnt3a counter inactive
CCN(C(=O)CSc1nnc(C)n1Cc1ccccc1)C1CCS(=O)(=O)C1 (stereo not drawn)	none
CCCn1c(N)c(N(CCOC)C(=O)CSc2ccccc2)c(=O)[nH]c1=O	none
Cc1ccc(CNc2nc(C)cs2)cc1	Gli-Sufu block 73 | Gli-Sufu confirm inactive | SufuKO cytotox inactive | Wnt3a counter inactive
COc1ccc2c(c1)[C@@]1(OCCC=C[C@H]1C)C(=O)N2C/C=C(\C)CCC=C(C)C	none (no result: LRH-1 inv ag, Gli-Sufu block, SRC3 inh, SRC1 inh)
O=C(O)c1ccc(N2C(=O)C3C4c5ccccc5C(Br)(c5ccccc54)C3C2=O)cc1 (stereo not drawn)	Gli-Sufu block 66 | Gli-Sufu confirm inactive | SufuKO cytotox inactive | Wnt3a counter inactive
COc1ccccc1CNc1nc(NCc2ccccc2SC)c2sccc2n1	none (no result: Gli-Sufu block)
CCN1C(=O)CC(C(C)C)N(C2CCCC2)c2nc(Nc3ccc(C(=O)NC4CCN(C)CC4)cc3OC)ncc21 (stereo not drawn)	none (no result: COUP-TFII inh, SRC2 inh)
Cc1ccc(COc2ccc(/C=N/NC(=O)c3nnn(-c4nonc4N)c3COc3ccc(F)cc3)cc2)cc1	none
CN1CCCCC(NC(=O)c2ccccc2)C1=O (stereo not drawn)	none (no result: LRH-1 inv ag, Gli-Sufu block, SRC3 inh, SRC1 inh)
COc1cc2c(cc1OC)C(COc1ccccc1OC)N(C(=O)c1ccco1)CC2 (stereo not drawn)	Gli-Sufu block 62 | Gli-Sufu confirm inactive | SufuKO cytotox inactive | Wnt3a counter inactive
COC(=O)c1cc2c(c3c4cc(C)ccc4n(S(=O)(=O)c4cccc(C)c4)c13)C(=O)N(C)C2	none (no result: LRH-1 inv ag, Gli-Sufu block, SRC3 inh, SRC1 inh)
O=C(C[n+]1cc(-c2ccccc2)n2c1CCCCC2)c1ccc(Cl)cc1	Gli-Sufu block 58.0 | Gli-Sufu confirm 49.1 | SufuKO cytotox inactive | Wnt3a counter inactive
COc1cc2c(c(OC)c1OC)-c1ccc(OC)c(=O)cc1[C@@H](N(C)CC#CCO)CC2	Gli-Sufu block 66 | Gli-Sufu confirm 58 | SufuKO cytotox 62 | Wnt3a counter 41
CC(Cl)C(=O)N1CCC(C(=O)NC2CCCc3ccccc32)CC1 (stereo not drawn)	none (no result: LRH-1 inv ag, Gli-Sufu block, SRC3 inh, SRC1 inh)
CC12c3ccccc3C(c3ccccc31)C1C(=O)N(c3ccncc3)C(=O)C12 (stereo not drawn)	none
Cc1sc2ncnc(NCc3cccs3)c2c1C	Gli-Sufu block 57 | Gli-Sufu confirm 50 | SufuKO cytotox 26 | Wnt3a counter inactive
OC(CN1CCN(c2cccc(Cl)c2)CC1)c1ccc(F)cc1 (stereo not drawn)	Gli-Sufu block 68.9 | Gli-Sufu confirm inactive | SufuKO cytotox inactive | Wnt3a counter inactive
Cc1cc(=O)oc2cc(OCC(O)CN3CCc4ccccc4C3)ccc12 (stereo not drawn)	Gli-Sufu block 95 | Gli-Sufu confirm inactive | SufuKO cytotox inactive | Wnt3a counter inactive
COc1ccc(-c2cn3c(C)c(C(=O)N4CCN(c5ccc(F)cc5)CC4)sc3n2)cc1	none
O=C(NCc1ccccc1)[C@@H]1CCCN1C(=O)[C@H]1CCCN1C(=O)c1c(F)cccc1F	none (no result: LRH-1 inv ag, Gli-Sufu block, SRC3 inh, SRC1 inh)
COc1ccc(/C=N/NC(=O)c2nc(-c3ccccc3)cc(-c3ccccc3)n2)cc1O	Gli-Sufu block 55 | Gli-Sufu confirm inactive | SufuKO cytotox inactive | Wnt3a counter inactive
